The record followed here is PubChem BioAssay (EPA / NIEHS).

By AC50 is commonly meant the concentration at which the activity in the assay is half-maximal.

Results filed as inconclusive are left out. Active and inactive are the calls of the source. Rule for the calls: active = hit-call score of the fitted dose curve at least 0.9, where 1 is the maximum; inconclusive = response in the unintended direction; inactive = score below 0.9.

Assay [1] concerns the target bovine Estrogen Receptor (ER), ESR1 (gene 407238) (UniProt P49884). Kind of assay: NVS_NR_bER: NovaScreen (NVS) Nuclear Receptor Binding Assay for bovine Estrogen Receptor (ER) (AID 2283345).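 Note: actives lower the bound radioligand count which means they displace the ER ligand.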 The method, boiled down:
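Displacement of a radioligand from estrogen receptor in bovine uterine membrane preparations; scintillation signal taken at 18 hours, DMSO as baseline. Single-concentration duplicates (25 uM) preceded concentration-response follow-up of actives.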

Assay [2] deals with Estrogen receptor (Homo sapiens) (UniProt P03372). Kind of assay: OT_ER_ERaERa_0480: Odyssey Thera (OT) 8-hour HEK293T Protein-Complementation Assay for Estrogen Receptor-alpha/-alpha Homodimer (AID 2283351).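 Note: rise in fluorescence from reassembled reporter fragments on ERα LBD homodimer in nucleus or whole cell.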 The method, boiled down: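 HEK293T cells stably expressing a PCA pair of ER alpha LBD (residues 310-547) were dosed for 8 hours. The gain in fluorescence intensity, nuclear for agonists and whole-cell for antagonists, was measured by laser scanning cytometry against DMSO vehicle.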

Assay [3] deals with T1, Estrogen receptor (Homo sapiens) + Estrogen receptor beta (Homo sapiens) (UniProt P03372+Q92731). Briefly: OT_ER_ERaERb_0480: Odyssey Thera (OT) 8-hour HEK293T Protein-Complementation Assay for Estrogen Receptor-alpha/-beta Heterodimer (AID 2283352). In short, it runs like this: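 HEK293T protein-fragment complementation assay of ER-alpha/ER-beta LBD heterodimerisation, read 8 h after dosing. Mean nuclear/cytoplasmic fluorescence intensity measured by laser scanning cytometry; gain of signal fitted relative to DMSO.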

Assay [4] has as its target T1, Estrogen receptor (Homo sapiens) + Estrogen receptor beta (Homo sapiens). Kind of assay: OT_ER_ERaERb_1440: Odyssey Thera (OT) 24-hour HEK293T Protein-Complementation Assay for Estrogen Receptor-alpha/-beta Homodimer (AID 2283356).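 Note: heteromer of ER alpha and ER beta binding domains; hits raise reporter fluorescence and both agonists and antagonists give an increase.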 In short, it runs like this: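 HEK293T stably expressing a PCA of ER alpha LBD (aa 310-547) and ER beta LBD (aa 263-489). After 24 h compound exposure, mean fluorescence intensity in nucleus (agonists) or nucleus and cytoplasm (antagonists) measured by laser scanning cytometry versus vehicle.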

Assay [5] concerns the target Estrogen receptor beta (Homo sapiens) (UniProt Q92731). Kind of assay: OT_ER_ERbERb_0480: Odyssey Thera (OT) 8-hour HEK293T Protein-Complementation Assay for Estrogen Receptor-beta/-beta Homodimer (AID 2283357).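 Note: active means signal gain over DMSO baseline.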 The method, boiled down: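 ER-beta LBD homodimer PCA stably expressed in HEK293T; 8 h compound exposure, then formaldehyde fixation and Draq5 staining. Gain in nuclear/cytoplasmic fluorescence intensity versus DMSO vehicle, read on laser scanning cytometer.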

The target of assay [6] is rat Glycine Receptor, Strychnine-sensitive (GlyRStrySens), Glra1 (gene 25674) (UniProt P07727). Briefly: NVS_LGIC_rGlyRStrySens: NovaScreen (NVS) Ligand-Gated Ion Channel Assay for rat Glycine Receptor, Strychnine-sensitive (GlyRStrySens) (AID 2283341). In short, it runs like this: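 Radioligand displacement on rat spinal cord membranes, 1 hr, filter scintillation read-out. Single-concentration duplicate screen at 25 uM; chemicals meeting threshold (e.g., 30% inhibition) rerun in concentration-response up to 50 uM. Loss of binding fitted versus DMSO.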

For assay [7], the system named is guinea pig Histamine Receptor (H2), gene 100729734. Kind of assay: NVS_GPCR_gH2: NovaScreen (NVS) G Protein-Coupled Receptor Assay for guinea pig Histamine Receptor (H2) (AID 2283342). In short, it runs like this: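 Guinea pig striatal membrane preparation with specific radioligand; bound counts measured by filtration and scintillation 1 h post-dosing, DMSO as baseline. Chemicals passing a 25 uM duplicate screen were titrated to a 50 uM maximum.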

For assay [8], the target named is Androgen Receptor/SRC-1 Co-activator, AR (gene 367) (UniProt P10275). Kind of assay: OT_AR_ARSRC1_0960: Odyssey Thera (OT) 16-hour HEK293T Protein-Complementation Assay for Androgen Receptor/SRC-1 Co-activator (AID 2283353).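 Note: actives raise the signal above DMSO so potency reflects increased AR and SRC-1 complex.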 The method, boiled down:
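Endpoint is gain-of-signal N/C fluorescence ratio in the 488 nm channel versus DMSO, from at least 400 cells per image, measured 16 h post-dosing. Cells: HEK293T stably carrying split-Venus AR/SRC-1 complementation constructs.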

The target of assay [9] is rat Glutamate, MK-801 Agonist Site (GluNMDA_MK801), Grin1 (gene 24408) (UniProt P35439). Briefly: NVS_LGIC_rGluNMDA_MK801_Agonist: NovaScreen (NVS) Ligand-Gated Ion Channel Assay for rat Glutamate, MK-801 Agonist Site (GluNMDA_MK801) (AID 2283340). In short, it runs like this:
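Rat forebrain membrane preparation; MK-801-site radioligand binding read by filtration and scintillation after 1.5 h. Single-point 25 uM duplicate screen, followed by singleton concentration series to 50 uM max; DMSO baseline.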

The target of assay [10] is chimpanzee Androgen Receptor (AR), AR (gene 747460) (UniProt O97775). Briefly: NVS_NR_cAR: NovaScreen (NVS) Nuclear Receptor Binding Assay for chimpanzee Androgen Receptor (AR) (AID 2283346).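 Note: radioligand displacement from AR measured by scintillation counting in a cell-free assay; a loss of bound radioligand signal versus DMSO counts as binding.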 In short, it runs like this: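 Cell-free competition binding with insect-cell (Sf9/Sf21) extracted chimpanzee AR; scintillation signal from lysate at 72 h. Screened in duplicate at 25 uM, then concentration-response for actives; fitting relative to DMSO.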

The target in assay [11] is Estrogen receptor (Homo sapiens) (UniProt P03372). Briefly: OT_ER_ERaERa_1440: Odyssey Thera (OT) 24-hour HEK293T Protein-Complementation Assay for Estrogen Receptor-alpha/-alpha Homodimer (AID 2283349).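 Note: hits raise fluorescence above DMSO for agonists and antagonists alike.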 The method, boiled down:
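HEK293T, stable ERα LBD (aa 310-547) homodimer PCA; 24 h compound exposure; mean fluorescence intensity (nuclear for agonists, nuclear plus cytoplasmic for antagonists) vs vehicle; positive fitting direction, DMSO baseline.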

Assay [12] has as its target Androgen Receptor/SRC-1 Co-activator, AR (gene 367) (UniProt P10275). Kind of assay: OT_AR_ARSRC1_0480: Odyssey Thera (OT) 8-hour HEK293T Protein-Complementation Assay for Androgen Receptor/SRC-1 Co-activator (AID 2283354).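 Note: hits raise the complementation signal above DMSO so AC50 marks enhancers.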 In short, it runs like this: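 Reconstituted split-Venus YFP signal from AR–SRC-1 interaction, read by imaging 8 h post-dose in stable HEK293T lines. The 488 nm nucleus-to-cytoplasm ratio (≥400 cells/image) was fitted upward against DMSO.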

Assay [13] concerns the target rat Mineralocorticoid Receptor (MR), Nr3c2 (gene 25672) (UniProt P22199). Briefly: NVS_NR_rMR: NovaScreen (NVS) Nuclear Receptor Binding Assay for rat Mineralocorticoid Receptor (MR) (AID 2283355). The method, boiled down:
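Primary HTS ran in duplicate at a single 25 uM concentration, with concentration-series follow-up for actives. Receptor source: adrenalectomized rat brain supernatant, cell-free. Radioligand displacement read by scintillation at 24 h, relative to DMSO baseline.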

The target in assay [14] is human Thyroid Receptor Alpha (TRa), THRA (gene 7067) (UniProt P10827). Kind of assay: NVS_NR_hTRa_Antagonist: NovaScreen (NVS) Nuclear Receptor Binding Assay for human Thyroid Receptor Alpha Antagonism (TRa) (AID 2283362).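 Note: activity is loss of signal relative to DMSO baseline.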 The method, boiled down: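 Cell-free AlphaLISA chemiluminescent binding read 1 h after dosing, antagonist mode; signal loss versus DMSO baseline. Primary screen in duplicate at 25 uM, then concentration series for actives.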

Assay [15] has as its system NCBI gene 100848466. Briefly: NVS_NR_bPR: NovaScreen (NVS) Nuclear Receptor Binding Assay for bovine Progextron Receptor (PR) (AID 2283343).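 Note: actives lower bound radioligand signal below DMSO meaning displacement of the label.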 The method, boiled down: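 Competitive radioligand binding with membranes from bovine uterus, scintillation read-out at 18 h post-dose. Compounds first tested in duplicate at 25 uM, then actives in concentration series; loss-of-signal relative to DMSO.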

Chain of Androgen Receptor/SRC-1 Co-activator, AR (gene 367) (P10275 whole entry, looked up): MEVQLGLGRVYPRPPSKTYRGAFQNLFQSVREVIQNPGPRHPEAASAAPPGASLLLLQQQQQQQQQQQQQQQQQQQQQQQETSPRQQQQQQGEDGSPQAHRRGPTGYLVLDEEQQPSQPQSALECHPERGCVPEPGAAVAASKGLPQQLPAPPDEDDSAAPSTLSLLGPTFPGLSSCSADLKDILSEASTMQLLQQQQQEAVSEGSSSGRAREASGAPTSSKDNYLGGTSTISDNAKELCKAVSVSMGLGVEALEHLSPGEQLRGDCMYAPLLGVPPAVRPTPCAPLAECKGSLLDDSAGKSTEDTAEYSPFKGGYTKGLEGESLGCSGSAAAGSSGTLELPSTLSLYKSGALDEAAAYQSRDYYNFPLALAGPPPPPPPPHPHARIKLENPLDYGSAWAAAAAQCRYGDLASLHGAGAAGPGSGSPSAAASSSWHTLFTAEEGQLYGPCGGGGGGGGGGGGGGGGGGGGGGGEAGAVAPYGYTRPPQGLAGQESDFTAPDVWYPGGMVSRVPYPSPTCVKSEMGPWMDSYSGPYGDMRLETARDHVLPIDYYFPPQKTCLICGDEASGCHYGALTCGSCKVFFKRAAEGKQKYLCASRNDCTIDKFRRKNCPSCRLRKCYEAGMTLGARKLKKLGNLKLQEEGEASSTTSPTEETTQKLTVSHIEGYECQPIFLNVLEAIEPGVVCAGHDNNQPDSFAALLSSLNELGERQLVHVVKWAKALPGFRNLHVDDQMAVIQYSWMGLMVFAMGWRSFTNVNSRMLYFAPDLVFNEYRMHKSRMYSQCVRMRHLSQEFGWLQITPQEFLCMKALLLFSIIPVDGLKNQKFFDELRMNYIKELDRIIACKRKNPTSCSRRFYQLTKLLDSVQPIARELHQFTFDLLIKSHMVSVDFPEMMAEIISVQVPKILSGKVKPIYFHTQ
Chain of bovine Estrogen Receptor (ER), ESR1 (gene 407238) (P49884 whole entry, looked up): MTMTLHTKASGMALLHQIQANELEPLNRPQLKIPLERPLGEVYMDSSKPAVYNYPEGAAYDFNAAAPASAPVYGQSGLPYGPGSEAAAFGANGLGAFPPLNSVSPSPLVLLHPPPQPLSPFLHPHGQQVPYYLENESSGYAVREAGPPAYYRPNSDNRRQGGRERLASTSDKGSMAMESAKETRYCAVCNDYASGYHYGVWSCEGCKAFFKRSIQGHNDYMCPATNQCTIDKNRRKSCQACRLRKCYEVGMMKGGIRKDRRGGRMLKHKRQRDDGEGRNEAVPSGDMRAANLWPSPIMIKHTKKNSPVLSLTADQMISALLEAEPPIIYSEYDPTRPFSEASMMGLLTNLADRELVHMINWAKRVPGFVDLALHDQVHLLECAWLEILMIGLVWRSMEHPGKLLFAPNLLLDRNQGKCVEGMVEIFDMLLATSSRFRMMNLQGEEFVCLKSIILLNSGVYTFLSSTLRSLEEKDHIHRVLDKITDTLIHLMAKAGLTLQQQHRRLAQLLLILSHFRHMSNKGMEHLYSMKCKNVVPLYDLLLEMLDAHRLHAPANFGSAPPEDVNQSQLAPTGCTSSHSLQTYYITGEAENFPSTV
Chain of Estrogen receptor (Homo sapiens) (P03372 whole entry, looked up, the tested form may be a part): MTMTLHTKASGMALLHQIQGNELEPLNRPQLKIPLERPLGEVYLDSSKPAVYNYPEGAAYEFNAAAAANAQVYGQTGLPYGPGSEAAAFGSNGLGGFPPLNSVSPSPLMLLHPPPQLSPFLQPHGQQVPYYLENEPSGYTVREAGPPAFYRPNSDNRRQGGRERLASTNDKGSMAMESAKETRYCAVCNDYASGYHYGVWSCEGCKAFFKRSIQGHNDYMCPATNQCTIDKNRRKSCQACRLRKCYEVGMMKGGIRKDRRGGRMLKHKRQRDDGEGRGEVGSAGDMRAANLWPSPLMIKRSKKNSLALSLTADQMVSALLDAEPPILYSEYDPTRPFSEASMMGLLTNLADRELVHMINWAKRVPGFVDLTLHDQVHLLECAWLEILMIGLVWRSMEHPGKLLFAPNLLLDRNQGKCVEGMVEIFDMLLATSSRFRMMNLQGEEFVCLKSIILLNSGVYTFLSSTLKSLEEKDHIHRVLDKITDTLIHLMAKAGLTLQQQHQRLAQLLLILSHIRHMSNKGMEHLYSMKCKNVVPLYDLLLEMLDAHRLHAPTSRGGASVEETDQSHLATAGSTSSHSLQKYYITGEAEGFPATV
T1 sequence (P03372 whole entry, looked up, the tested form may be a part): as above
T1 sequence (Q92731 whole entry, looked up, the tested form may be a part): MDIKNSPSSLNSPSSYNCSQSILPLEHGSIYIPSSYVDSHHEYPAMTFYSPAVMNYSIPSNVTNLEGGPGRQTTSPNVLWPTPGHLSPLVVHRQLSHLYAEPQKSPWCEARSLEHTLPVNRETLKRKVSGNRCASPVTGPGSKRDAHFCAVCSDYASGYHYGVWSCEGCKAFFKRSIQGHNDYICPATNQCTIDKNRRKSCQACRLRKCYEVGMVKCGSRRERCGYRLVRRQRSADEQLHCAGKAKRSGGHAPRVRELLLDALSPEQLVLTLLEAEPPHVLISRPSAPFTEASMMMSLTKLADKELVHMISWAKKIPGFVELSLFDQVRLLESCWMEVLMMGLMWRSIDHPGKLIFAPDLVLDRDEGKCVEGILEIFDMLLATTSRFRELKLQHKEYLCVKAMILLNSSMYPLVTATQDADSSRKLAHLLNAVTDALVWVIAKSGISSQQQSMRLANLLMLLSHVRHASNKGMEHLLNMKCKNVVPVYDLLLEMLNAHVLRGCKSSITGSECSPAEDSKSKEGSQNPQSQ
Chain of chimpanzee Androgen Receptor (AR), AR (gene 747460) (O97775 whole entry, looked up): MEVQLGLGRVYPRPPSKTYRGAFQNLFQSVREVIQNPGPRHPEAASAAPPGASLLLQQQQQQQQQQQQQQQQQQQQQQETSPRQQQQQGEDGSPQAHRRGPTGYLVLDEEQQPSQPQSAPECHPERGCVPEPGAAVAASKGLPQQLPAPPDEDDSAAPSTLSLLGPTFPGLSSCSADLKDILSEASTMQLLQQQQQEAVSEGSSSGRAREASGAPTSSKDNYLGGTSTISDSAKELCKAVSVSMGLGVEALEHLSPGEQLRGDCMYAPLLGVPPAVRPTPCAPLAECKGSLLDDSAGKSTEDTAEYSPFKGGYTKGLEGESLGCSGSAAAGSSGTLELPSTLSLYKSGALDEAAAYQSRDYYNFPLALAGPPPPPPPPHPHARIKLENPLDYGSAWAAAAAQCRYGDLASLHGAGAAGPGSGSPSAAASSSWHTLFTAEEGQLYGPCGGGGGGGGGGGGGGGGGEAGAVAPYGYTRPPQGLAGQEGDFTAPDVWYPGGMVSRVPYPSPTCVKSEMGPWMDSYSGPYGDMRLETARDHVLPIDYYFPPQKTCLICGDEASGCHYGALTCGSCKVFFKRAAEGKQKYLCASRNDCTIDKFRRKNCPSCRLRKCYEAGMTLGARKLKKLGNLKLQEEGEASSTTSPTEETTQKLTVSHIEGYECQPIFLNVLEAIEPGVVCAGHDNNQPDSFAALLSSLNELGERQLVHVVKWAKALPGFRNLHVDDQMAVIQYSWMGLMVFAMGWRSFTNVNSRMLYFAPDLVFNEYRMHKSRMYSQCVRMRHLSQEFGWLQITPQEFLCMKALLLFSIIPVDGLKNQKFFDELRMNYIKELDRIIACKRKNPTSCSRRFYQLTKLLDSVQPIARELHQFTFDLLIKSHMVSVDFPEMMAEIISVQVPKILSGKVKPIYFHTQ
Chain of Estrogen receptor beta (Homo sapiens) (Q92731 whole entry, looked up, the tested form may be a part): as the sequence (Q92731 whole entry, looked up, the tested form may be a part) above
Chain of human Thyroid Receptor Alpha (TRa), THRA (gene 7067) (P10827 whole entry, looked up): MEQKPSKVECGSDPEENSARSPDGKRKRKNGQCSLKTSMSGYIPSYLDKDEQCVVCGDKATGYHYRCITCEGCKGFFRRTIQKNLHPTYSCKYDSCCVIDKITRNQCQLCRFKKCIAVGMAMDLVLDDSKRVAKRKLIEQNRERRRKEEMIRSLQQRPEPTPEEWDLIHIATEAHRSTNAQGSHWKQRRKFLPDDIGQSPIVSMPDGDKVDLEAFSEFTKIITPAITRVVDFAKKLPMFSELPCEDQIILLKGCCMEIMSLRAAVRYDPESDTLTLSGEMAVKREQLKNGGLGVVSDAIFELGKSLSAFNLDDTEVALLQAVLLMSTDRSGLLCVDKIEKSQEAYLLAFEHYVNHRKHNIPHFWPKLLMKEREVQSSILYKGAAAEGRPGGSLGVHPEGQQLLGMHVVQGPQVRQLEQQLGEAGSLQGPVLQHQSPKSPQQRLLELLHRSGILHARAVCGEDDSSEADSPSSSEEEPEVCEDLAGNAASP
Chain of rat Glycine Receptor, Strychnine-sensitive (GlyRStrySens), Glra1 (gene 25674) (P07727 whole entry, looked up): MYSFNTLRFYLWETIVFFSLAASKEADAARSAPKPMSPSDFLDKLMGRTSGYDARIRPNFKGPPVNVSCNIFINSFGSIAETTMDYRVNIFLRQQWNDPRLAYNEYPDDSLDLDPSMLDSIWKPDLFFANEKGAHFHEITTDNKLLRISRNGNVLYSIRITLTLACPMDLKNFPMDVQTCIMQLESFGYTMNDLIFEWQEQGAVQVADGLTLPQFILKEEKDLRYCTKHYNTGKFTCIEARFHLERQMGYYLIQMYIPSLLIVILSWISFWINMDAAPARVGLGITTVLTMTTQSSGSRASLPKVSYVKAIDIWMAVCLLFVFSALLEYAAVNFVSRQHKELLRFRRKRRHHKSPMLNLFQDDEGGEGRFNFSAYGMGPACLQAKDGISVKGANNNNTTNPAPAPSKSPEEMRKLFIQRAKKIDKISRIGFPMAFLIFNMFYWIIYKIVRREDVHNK

As for `NC(=O)O`, the molecule was classed as inactive in assay [1] and in assay [2].
Consider `CCOC(=O)/C=C(C)/C=C/C[C@@H](C)CCCC(C)C`, for which, in assay [1], the outcome was inactive.
`CCOP(=S)(OCC)SCSP(=S)(OCC)OCC`: in assay [1], the result was inactive. Further, the half-maximal activity concentration (AC50) was 6.96 µM (active) in [2], 10.7 µM (active) in [3], 9.13 µM (active) in assay [4] and 14.7 µM (active) in assay [5].
Take `C(=NC1CCCCC1)=NC1CCCCC1`: in assay [1], the result was inactive.
Turning to `CCC(=O)C(CC(C)N(C)C)(c1ccccc1)c1ccccc1` (stereo not drawn), the AC50 in assay [6] was 18.1 µM (active); in assay [7], 4.02 µM (active). Besides, the molecule was called inactive in assay [2], in [3], in assay [8], in [4] and in assay [5].
For the molecule `ClC1=C(Cl)[C@]2(Cl)[C@H]3[C@H]([C@H]4C=C[C@H]3C4)[C@@]1(Cl)C2(Cl)Cl`, the outcome in [1] was inactive.
As for `CCN1CCC2(CC1)COc1cc3c(cc12)N(C(=O)c1ccc(-c2ccc(-c4nnc(C)o4)cc2C)cc1)CC3`, the AC50 in assay [9] is 39.1 µM (active); in [7], 11.6 µM (active); in [10], 16.8 µM (active); in [8], 7.04 µM (active); in assay [12], 11.7 µM (active). For the same molecule, the molecule was called inactive in [11], in assay [4] and in [5].
As to `COP(=S)(OC)Oc1ccc(Sc2ccc(OP(=S)(OC)OC)cc2)cc1`, the result in [1], in [10], in [11], in assay [2], in [3] and in assay [8] was inactive. For the same molecule, the outcome in assay [12] and in assay [5] was inactive. Moreover, the AC50 in assay [4] was 48.4 µM (active).
Turning to `O=C(OC1CCCCC1)c1ccccc1C(=O)OC1CCCCC1`, the result in assay [1], in assay [10] and in [13] was inactive. Further, the AC50 in assay [2] was 35 µM (active).
`Clc1ccc(C2(Cn3cncn3)CC(Br)CO2)c(Cl)c1` (stereo not drawn): the result in [1], in assay [11], in [2], in assay [3], in assay [5] and in assay [14] was inactive. The figures for the concentration at half-maximal activity (AC50) in assay [10] and in assay [4] were 7.36 µM (active) and 56.4 µM (active), respectively.
With `COC(=O)c1sccc1S(=O)(=O)NC(=O)Nc1nc(C)nc(OC)n1`, the result in assay [1], in [11], in assay [2], in assay [3], in [4] and in [5] was inactive.
`O=C(O)C(F)(F)C(F)(F)C(F)(F)C(F)(F)C(F)(F)C(F)(F)C(F)(F)C(F)(F)C(F)(F)C(F)(F)F`: in assay [15], the concentration at half-maximal activity (AC50) was 23.1 µM (active). Also, the molecule was classed as inactive in [5].
For the molecule `CCC[CH2][Sn]([CH2]CCC)([CH2]CCC)[O]C(=O)c1ccccc1`, the result in assay [1] and in assay [2] was inactive. Also, the half-maximal activity concentration (AC50) in assay [10] is 9.94 µM (active).
For `C=CC(=O)OCCCCCC(C)C`, the molecule was classed as inactive in assay [1], in assay [11], in [2], in assay [3], in [8] and in assay [12]. The outcome in assay [4] and in assay [5] was inactive.
On to `CC(C)(c1ccccc1)c1ccc(O)c(C(C)(C)c2ccccc2)c1`, for which the outcome in [1], in [2], in assay [3] and in assay [14] was inactive. Also, the AC50 in assay [4] is 12 µM (active); in assay [5] it was 2.61 µM (active).
For `COP(=S)(OC)Oc1cc(Cl)c(Br)cc1Cl`, the call in [1] was inactive.
On to `CCCCCCCCCl`, for which, in assay [10], the call was inactive.
